Our source for the luminescence values is PubChem BioAssay AID686977 (Southern Research Specialized Biocontainment Screening …, 2013).

The campaign covered roughly 9,400 compounds. Fewer than 10 were called active. Another 5% or so got no clear call; they are omitted. No rule for the calls is given here. Not all results are given here. Results with a measured potency or affinity are listed apart.

The assay is described as follows: Vibrio cholerae quorum sensing activators, luminescence (AID 686977). As to conditions: V. cholerae quorum sensing reporter, 6 h, active compounds read high; dose 50, dose unit µM unless noted.
Regarding `O=C(c1ccccc1)n1ccc(-c2cnc(-c3ccccc3)s2)n1`, the luminescence was 0 (inactive).

As for `CC1CCc2nn(CC(=O)NCCC3=CCCCC3)cc2C1` (stereo unspecified), the luminescence was 0 (inactive).

Regarding `C=CCn1c(SCc2cccc(C#N)c2)nnc1-c1ccccc1O`, the luminescence is 360 (inactive).

For `CCCC(c1nnnn1Cc1ccco1)N1CCN(c2cc(Cl)ccc2C)CC1` (stereo unspecified), the luminescence was 0 (inactive).

For the compound `CCCCCn1c(SCc2ccncc2)nc2cc(C(=O)NCc3ccco3)ccc2c1=O`, the luminescence is 40 (inactive).

On to `Cc1ccc(-c2nnc3n2N=C(c2ccccc2)CS3)cc1`, for which the luminescence is 0 (inactive).

With `Cc1c(NC(=O)c2cc(CC(C)C)on2)c(=O)n(-c2ccccc2)n1C`, the luminescence was 0 (inactive).

With `CCOC(=O)CC1C(=O)NCCN1C(=O)NC1CCCCC1` (stereo unspecified), the luminescence was 0 (inactive).

`CCn1c(SCC(=O)NCc2ccco2)nc2c(c1=O)SC(C)C2` (stereo unspecified): the luminescence is 0 (inactive).

`CCCc1[nH]nc2c1C(C1CCCCC1)C(C#N)=C(N)O2` (stereo unspecified): the luminescence is 0 (inactive).

For the compound `CC(C)Cn1c(SC(C)C(=O)Nc2ccc3c(c2)OCCO3)nc2ccccc2c1=O` (stereo unspecified), the luminescence was 40 (inactive).

For `Cc1cccc(NC(=O)C2CC(=O)n3cnnc3S2)c1` (stereo unspecified), the luminescence was 40 (inactive).

On to `COCCn1c(SCc2nc3ccccc3c(=O)[nH]2)nnc1-c1ccncc1`, for which the luminescence was 40 (inactive).

Take `COc1ccc2ccc(Oc3ncccn3)cc2c1`: the luminescence was 200 (inactive).

Take `CCOC(=O)N1CCC(Nc2c(N3CCN(c4cc(Cl)ccc4C)CC3)c(=O)c2=O)CC1`: the luminescence is 0 (inactive).

For `Cc1nc(-c2cccc(NS(=O)(=O)c3ccccc3)c2)cs1`, the luminescence is 160 (inactive).

With `CC1(C)N=C(N)N=C(N)N1c1cccc(C(=O)O)c1`, the luminescence was 0 (inactive).

As for `CCOC(=O)c1sc(NCc2ccco2)c(-c2nc3ccccc3s2)c1N`, the luminescence was 0 (inactive).

In the case of `N#CC1(c2ccccc2)CCCN1C(=O)c1ccccc1Cl` (stereo unspecified), the luminescence was 0 (inactive).

In the case of `Cn1c(=O)oc2cc(S(=O)(=O)N3CCCc4ccccc43)ccc21`, the luminescence is 40 (inactive).

`CC1CCc2cc(F)ccc2N1C(=O)c1cnc2sccn2c1=O` (stereo unspecified): the luminescence was 0 (inactive).

Consider `COc1ccc(-c2nc(CS(=O)CC(=O)N3CCCC3)c(C)o2)cc1` (stereo unspecified), for which the luminescence is 0 (inactive).

For `CC(C)(C)c1nc2ccccc2c2nnc(SCC(=O)Nc3nccs3)n12`, the luminescence was 80 (inactive).

As for `COc1ccc(NC(=O)CSc2nccn2-c2cccc(OC)c2)cc1`, the luminescence was 0 (inactive).

For the compound `Nc1nnnn1/N=C/c1ccccc1C(F)(F)F`, the luminescence was 40 (inactive).

For `Cc1c(Cl)cccc1NC(=O)c1cc(-c2ccccc2O)n[nH]1`, the luminescence is 0 (inactive).

Regarding `COc1ccc(N/N=C(\C=N\O)C(=O)c2ccc(OC)cc2)cc1`, the luminescence was 0 (inactive).

With `CCOC(=O)CSc1ccc(-c2nc3ccccc3[nH]2)cn1`, the luminescence was 0 (inactive).

With `Cc1nc(C)c(C(=O)C2=C(O)C(=O)N(CCN3CCOCC3)C2c2ccco2)s1` (stereo unspecified), the luminescence is 0 (inactive).

In the case of `CC(C)OC(=O)c1nnc(Cc2ccc(F)cc2)o1`, the luminescence is 0 (inactive).

With `CC(NC(=O)c1ccccc1Br)c1ccc2c(c1)CCCC2` (stereo unspecified), the luminescence is 40 (inactive).

Turning to `Cc1ccc(C(=O)CC(C(=O)O)c2cn(CCC#N)c3ccccc23)cc1` (stereo unspecified), the luminescence is 40 (inactive).

As to `CCC(C)c1ccc(-c2cc(C(=O)OCC(=O)Nc3cc(C)on3)c3ccccc3n2)cc1` (stereo unspecified), the luminescence was 0 (inactive).

In the case of `CCc1cccc(C)c1NC(=O)CN1C(=O)c2ccccc2S1(=O)=O`, the luminescence was 200 (inactive).

In the case of `N#Cc1nc(-c2cccc3ccccc23)oc1N1CCCCC1`, the luminescence is 0 (inactive).

Take `Cc1ccn2cc(CCNC(=O)C3CCCCC3)nc2c1`: the luminescence is 0 (inactive).

Consider `Cc1c(NC(=O)CSc2nnc3sc4ccccc4n23)c(=O)n(-c2ccccc2)n1C`, for which the luminescence is 40 (inactive).

In the case of `COC(=O)/C(=C\Nc1ccccc1N)c1ncc(C(F)(F)F)cc1Cl`, the luminescence is 40 (inactive).

Take `COc1ccc(C(=O)NC(Cc2ccccc2)c2ccc3c(c2)OCCCO3)cc1` (stereo unspecified): the luminescence was 0 (inactive).

`O=C(O)c1ccc(NS(=O)(=O)c2cccc3cccnc23)cc1`: the luminescence is 0 (inactive).

With `CCCNS(=O)(=O)c1ccc(CCC(=O)N2CCN(c3ccc(OC)cc3)CC2)cc1`, the luminescence was 0 (inactive).

Consider `O=C(c1ccco1)N1CCN=C1SCc1ccccc1Cl`, for which the luminescence was 0 (inactive).

Consider `Oc1c(C(c2cccs2)N2CCN(c3cccc(Cl)c3)CC2)sc2ncnn12` (stereo unspecified), for which the luminescence was 40 (inactive).

Consider `COc1ccc(C(=O)NCCn2cc(SCC(=O)NCc3ccco3)c3ccccc32)cc1`, for which the luminescence was 0 (inactive).

Turning to `CCn1c(SCC(=O)NCCc2ccccc2)nnc1-c1ccco1`, the luminescence was 0 (inactive).

For `COc1cc(OC)cc(-c2cc(N)n(S(=O)(=O)Cc3ccccc3)n2)c1`, the luminescence is 40 (inactive).

Regarding `CCC(=O)N=c1sc2c(C)cc(C)cc2n1CC(=O)OC`, the luminescence was 0 (inactive).

For the compound `Cc1ccc2[nH]c(=O)c(CN(CCCN(C)C)C(=O)Nc3ccc(Cl)cc3)cc2c1`, the luminescence was 0 (inactive).

As to `CC(=O)c1sc(NC(=O)c2ccccc2F)nc1C`, the luminescence is 80 (inactive).

Regarding `CC(C)N(Cc1nc(-c2ccccc2)no1)C(=O)c1ccc(Cl)cc1`, the luminescence was 0 (inactive).

Turning to `O=C(O)C1CCC(=O)N(C2CCCCC2)C1c1ccccc1` (stereo unspecified), the luminescence was 0 (inactive).

As to `Cc1ccn(CCSCC(=O)O)n1`, the luminescence was 0 (inactive).

Turning to `CCc1ccc(-c2cc(C(F)(F)F)n3nc(C(=O)Nc4c(C)nn(Cc5ccccc5C)c4C)cc3n2)s1`, the luminescence was 0 (inactive).

Take `Cc1cccc2cc(CN(Cc3cccs3)Cc3nnnn3Cc3ccccc3)c(=O)[nH]c12`: the luminescence was 0 (inactive).

Take `CC(=O)c1cccc(N(CC(=O)O)S(C)(=O)=O)c1`: the luminescence was 40 (inactive).

Take `CCN(CC)CCN1C(=O)C(=O)/C(=C(/O)c2c(C)[nH]c(C(=O)OC)c2C)C1c1cccs1` (stereo unspecified): the luminescence was 0 (inactive).

With `COc1ccc2nc(SCc3nc(N)nc(Nc4ccccc4)n3)[nH]c2c1`, the luminescence was 40 (inactive).

`CCOc1ccc(N(CC(=O)NC(C)(C)C)C(=O)c2ccco2)cc1`: the luminescence is 40 (inactive).

With `CCOC(=O)c1c(C)c(C(=O)NCC2CCCO2)c(C)n1CC` (stereo unspecified), the luminescence was 0 (inactive).

As to `O=C(NCCC1=CCCCC1)c1ccc(F)c(S(=O)(=O)N2CCOCC2)c1`, the luminescence was 0 (inactive).

Regarding `BrC(=C\c1ccccc1)/C=N/N1CCN(Cc2ccccc2)CC1`, the luminescence is 0 (inactive).

As for `COC(=O)c1c(C)[nH]c(C)c1-c1ccccc1Cl`, the luminescence is 0 (inactive).

In the case of `CCOC(=O)C(=CNc1cc(C)nn1-c1ccc(C)cc1)C(=O)OCC`, the luminescence was 40 (inactive).

For `CCc1nc(SCC(N)=O)c2c(=O)n(C)c(=O)n(C)c2n1`, the luminescence was 40 (inactive).

As to `COC(=O)c1ccc(Oc2ccc(C(C)(C)C)cc2)c([N+](=O)[O-])c1`, the luminescence was 0 (inactive).

Regarding `Cc1ccc(C(=O)c2ccc([N+](=O)[O-])cc2)cc1C`, the luminescence was 40 (inactive).

In the case of `COC(=O)c1c(NC(=O)C2CC2)sc2c1CCCC2`, the luminescence was 40 (inactive).

With `CS(=O)(=O)N(CC(=O)NCCC1=CCCCC1)C1CCCCC1`, the luminescence is 40 (inactive).

Regarding `O=C(CSc1nnc(C2CC2)n1Cc1ccccc1)c1cc2ccccc2o1`, the luminescence was 80 (inactive).

For the compound `COc1ccc(NC(=O)CSc2nc(O)cc(=O)n2C)cc1`, the luminescence is 0 (inactive).

Turning to `COc1cc(NC(=O)Cn2nc(C(F)(F)F)c3c2CCCC3)cc(OC)c1OC`, the luminescence was 280 (inactive).

For `CCOCCCN(Cc1ccco1)C(=O)c1cc2c(=O)[nH]c3ccc(C)cc3c2s1`, the luminescence was 0 (inactive).

Take `COc1cccc(-c2nc(CS(=O)CC(=O)NCc3ccccc3Cl)c(C)o2)c1` (stereo unspecified): the luminescence was 0 (inactive).

Consider `COC(=O)c1ccccc1NC(=O)C1CC(=O)N(c2ccccc2)C1` (stereo unspecified), for which the luminescence is 0 (inactive).

Regarding `CCOC(=O)Cc1csc(-n2sc3ccccc3c2=O)n1`, the luminescence was 0 (inactive).

As for `O=C(NC1CCCc2ccccc21)C1CCN(C(=O)c2sccc2-n2cccc2)CC1` (stereo unspecified), the luminescence is 40 (inactive).

Turning to `COC(=O)[C@H](C)NC(=O)Nc1cccc(C)c1`, the luminescence is 0 (inactive).

As to `CNC(=O)NC(=O)CSc1ncc(C(F)(F)F)cc1Cl`, the luminescence is 0 (inactive).

`N#Cc1ccccc1OCC(=O)NC(N)=O`: the luminescence is 0 (inactive).

Regarding `Cc1cc(NS(=O)(=O)c2ccc(NC(=O)C(C(C)C)N3C(=O)c4ccccc4C3=O)cc2)nc(C)n1` (stereo unspecified), the luminescence was 0 (inactive).

As for `CCOC(=O)COc1cccc2c(=O)n(CC(=O)N3CCc4ccccc43)ccc12`, the luminescence is 0 (inactive).

Turning to `Cn1c(=O)c2c(nc(N3CCCCCC3)n2CCSc2nc3ccccc3o2)n(C)c1=O`, the luminescence was 0 (inactive).

In the case of `O=C(Nc1ccc(Br)cc1F)C1CCCN(S(=O)(=O)c2cnc[nH]2)C1` (stereo unspecified), the luminescence is 0 (inactive).

With `O=C(Nc1nccs1)c1nc(-c2ccccc2)n(-c2ccccc2)n1`, the luminescence is 280 (inactive).

As to `Cc1csc2nc(CNC(=O)C3CC=CCC3C(=O)O)cn12` (stereo unspecified), the luminescence is 0 (inactive).

As to `COC(=O)c1ccccc1NC(=O)Nc1nnc(N2CCC(C)CC2)s1`, the luminescence was 0 (inactive).

For `CC(=O)Nc1nnc(-c2ccc(Cl)s2)o1`, the luminescence is 0 (inactive).

As to `CCOC(=O)N1CCN(C(=O)C2CCCN(S(=O)(=O)c3cccnc3)C2)CC1` (stereo unspecified), the luminescence was 0 (inactive).

With `Cc1cccc(C)c1NC(=O)c1sccc1SCc1cccc(C(F)(F)F)c1`, the luminescence was 40 (inactive).

In the case of `O=C(CCc1ccccc1)Nc1ccc(F)cc1F`, the luminescence was 40 (inactive).

`COC(=O)c1cc(COc2ccc3c4c(c(=O)oc3c2)CCCC4)c(C)o1`: the luminescence is 0 (inactive).

Regarding `COc1ccc(OC)c(NC(=O)c2cn(C)c(=O)c3cc(OC)c(OC)cc23)c1`, the luminescence is 0 (inactive).

For the compound `CC1(C)CC(=O)c2cc(OCC(=O)N3CCOCC3)ccc2O1`, the luminescence is 40 (inactive).

As to `CC(C)C(NC(=O)c1cccs1)c1nnc(SCC(=O)Nc2nccs2)n1C` (stereo unspecified), the luminescence is 40 (inactive).

Regarding `COC(=O)c1nn(-c2ccccc2)c(Cl)c1/C=N/OCc1ccc(Cl)cc1Cl`, the luminescence was 40 (inactive).

Take `CC(C)CC(=O)Nc1ccc(S(=O)(=O)NCc2ccco2)cc1`: the luminescence is 0 (inactive).

For `CCOC(=O)C(C)Sc1nnc(Cc2cc(=O)[nH]c(=O)[nH]2)n1-c1ccc(OCC)cc1` (stereo unspecified), the luminescence was 0 (inactive).

For `CC1CCCCC1NC(=O)c1ccc(CNc2c(N3CCCC3)c(=O)c2=O)cc1` (stereo unspecified), the luminescence is 0 (inactive).

Consider `Cc1cnc(C(=O)Nc2cccc3cccnc23)cn1`, for which the luminescence was 40 (inactive).

On to `CN1CCN(c2cc3c(c4c2[nH]c2ccccc24)C(=O)CC(C)(C)C3)CC1`, for which the luminescence is 40 (inactive).

Regarding `Cc1cc(C(=O)CSc2nnc(-c3ccc(F)cc3)o2)c(C)n1CC1CCCO1` (stereo unspecified), the luminescence is 0 (inactive).
